uPA generation – qHTS for Inhibitors of Cell Surface uPA Generation; cell surface uPA generation assay, qHTS; Potency, µM (highest dose often 38.3 µM), most hits filed as inhibitors; 330,000 tested, 0.31% active; AID 540303, 2011; active = well fitted inhibition curve with a large enough effect; inconclusive = small, poorly fitted or top-dose-only effect; inactive = no such curve, though single readings can be large or run the other way; tested in mouse RAW 264.7 cells; note: nearly all actives have a fitted effect of over 55% in size
MCF10A rerep – A quantitative high throughput screen for small molecules that induce DNA re-replication in MCF 10a normal breast cells; 350,000 tested, 2.9% active; MCF 10A DNA re-replication, Hoechst nuclear intensity, 48 h; AID 624296, 2012; Potency, µM (highest dose often 46.1 µM), usual class: activators; note: nearly all actives have a fitted effect of over 50% in size
Giardia killer – Small Molecules that selectively kill Giardia lamblia: qHTS; Giardia lamblia trophozoite viability; activity change, % at 7.66 µM, hits read low; 340,000 tested, 0.15% active; AID 540267, 2011; in the data active = activity change below about -80%; inconclusive = between about -30% and that limit;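 note: parasites exposed to compound for two days anaerobically before the ATP read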
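Giardia trophozoites, 100 cells per well, were exposed to compounds for 48 hrs at 37 deg C under anaerobic conditions; viability was then read as ATP content by bioluminescence after 15-30 min at room temperature.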
SW480 rereplic – A quantitative high throughput screen for small molecules that induce DNA re-replication in SW480 colon adenocarcinoma cells; SW480 DNA re-replication, Hoechst DNA content imaging, 48 h; Potency, µM (top dose mostly 46.1 µM), usual class: activators; 340,000 tested, 1.8% active; note: nearly all actives have a fitted effect of over 55% in size
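Image-based read-out: total Hoechst fluorescence of nuclei (405 nm excitation, 500-530 nm emission), with hits raising the fraction of high-intensity nuclei. SW480 colon cells incubated 48 hr with compounds at 37 C.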
A number is an active result; 0 = inactive; ? = inconclusive; - = no result given; [ ] = another dose, or the depositor's remark. A selection: hits, their analogues and other compounds. The true share with any hit is near 4.3%. Unless noted, calls come from the whole dose curve; as a rule, active = well fitted activation curve with a large enough effect; inconclusive = small, poorly fitted or top-dose-only effect; inactive = no such curve, though single readings can be large or run the other way.

SMILES	uPA generation	MCF10A rerep	Giardia killer	SW480 rereplic
CCN(Cc1nc2cc(Cl)ccc2c(=O)[nH]1)C(=O)c1nn(C)c(=O)c2ccccc12	0	0	0	0
Nc1ccn([C@@H]2O[C@H](CO)[C@H](O)C2(F)F)c(=O)n1	-	0	-	?
CC(C)CN=C(NS(=O)(=O)c1ccccc1)C(Cl)(Cl)Cl	0	2.9µM	0	6.5µM
Cc1ccc(S(=O)(=O)N2CCC(=O)N(C(COCc3ccc(Cl)c(Cl)c3)Cc3ccccc3)CC2)cc1 (stereo unspecified)	0	23µM	0	0
CN(C)c1ccc(/C=N/NC(=O)c2ccccc2Cl)cc1	0	21µM	0	2.6µM
O=C(NCc1ccc2c(c1)OCO2)C1CC(=O)N(CCc2ccc(F)cc2)C1 (stereo unspecified)	0	0	0	0
Cc1ccc(N(C(C)C(=O)N2CCC(C)CC2)S(C)(=O)=O)cc1C (stereo unspecified)	0	0	0	?
CN1C[C@@H]2[C@@H]3C(=O)N(C)C(=O)[C@@H]3[C@](C)(C1=O)N2C(=O)c1ccc(Cl)cc1	0	0	0	0
O=C(Nc1ccc(Cl)cc1)c1cccc(NC2=NC3CS(=O)(=O)CC3S2)c1 (stereo unspecified)	0	0	0	0
CC(C)NC(=O)CCn1c(=S)oc2ccccc21	0	0	0	0
CC(C)N1CC(C(=O)Nc2ccc(Cl)c(Cl)c2)CC1=O (stereo unspecified)	0	0	0	0
Cc1cc(C)n(-c2nnc(NCc3ccc(Cl)cc3)nn2)n1	0	0	0	11.6µM
Cc1ccc(OCC(=O)NC2CCS(=O)(=O)C2)c(C)c1 (stereo unspecified)	0	0	0	0
Cn1cccc1/C=C1\SC(=Nc2cccc(O)c2)NC1=O	?	9.2µM	0	0
CN(Cc1ccccc1)c1ncnc2ccc(Br)cc12	0	0	0	0
CN(Cc1ccccc1)C(=O)C1CCN(S(=O)(=O)c2cccc3nsnc23)CC1	0	0	0	21µM
C[C@@H]1Cc2ccccc2N1NC(=O)c1ccc(Cl)c(S(N)=O)c1 (stereo partly specified)	-	0	-	0
COc1ccc(C2CC(c3ccccc3)Oc3cc(C)c(Cl)c(C)c32)cc1 (stereo unspecified)	-	-	0	-
Cc1nc(NC(=O)C(Cl)Cl)sc1C(=O)N(C)C	0	0	0	0
COc1cc(/C=C(\C#N)C(=O)Nc2ccc3c(c2)OCCO3)ccc1O	10µM	?	0	?
CC(=O)c1ccc(OCc2cc(C(=O)NCCn3nc(C)cc3C)no2)cc1	0	0	0	0
O=C(COC(=O)CNC(=O)c1ccc([N+](=O)[O-])o1)Nc1ncc(C(F)(F)F)cc1Cl	0	16µM	?	0
O=C(CCCCCCC(=O)Nc1ccccc1)NO	?	15µM	?	3.7µM
CCOC(=O)N1CCN(c2ncnc3c2[nH]c2ccc(OC)cc23)CC1	0	0	0	0
CC(=O)Nc1ccc(C(=O)N/N=C/c2cc(Br)cc(Br)c2O)cc1	0	?	0	0
SMILES	uPA generation	MCF10A rerep	Giardia killer	SW480 rereplic
O=C(CN1C(=O)NC2(CCCC2)C1=O)OCCOc1cccc(Br)c1	0	0	0	?
COc1ccc(N2CCN(C(=O)c3ccc(CS(=O)c4cccc(C)c4)o3)CC2)cc1 (stereo unspecified)	?	?	0	5.8µM
COc1ccc(-c2cnnc(N/N=C/c3ccc(O)c(OC)c3)n2)cc1	0	15µM	0	16µM
O=C(N/N=C/c1ccc([N+](=O)[O-])o1)C1CCCC1	0	0	-93	0
COc1cccc(C(=O)NC2CC3CCCC(C2)N3CC(=O)Nc2ccccc2C(F)(F)F)c1 (stereo unspecified)	0	?	0	16.4µM
O=C1C2C3C=CC(CNS(=O)(=O)c4ccccc4[N+](=O)[O-])(O3)C2C(=O)N1c1ccccc1 (stereo unspecified)	0	21µM	0	?
Cc1ccc(O)c(Sc2cc(C)ccc2O)c1	0	?	0	0
O=C(CN1C(=O)/C(=C/c2cccc(Cl)c2)SC1=S)NC1C=CS(=O)(=O)C1 (stereo unspecified)	0	15µM	0	?
O=C1COc2ccc(C(=O)CCl)cc2N1	0	20.6µM	0	20.6µM
O=C(O)c1ccc(NC2=C/C(=N/S(=O)(=O)c3ccccc3)c3ccccc3C2=O)cc1	0	?	0	3.26µM
O=C(CN1C(=O)S/C(=C\c2cccc(Cl)c2)C1=O)NC1C=CS(=O)(=O)C1 (stereo unspecified)	0	9.2µM	0	?
COC(=O)CCC[N+](C)(C)C	-	0	-	0
Cc1nn(C(=O)c2cccc([N+](=O)[O-])c2C)c(C)c1S(=O)(=O)N1CCCCCC1	-	-	0	-
CC(=O)c1cccc(NC(=O)Cn2cnc(S(=O)(=O)N3CCOCC3)c2)c1	0	0	0	0
Cc1[nH]c2ccccc2c1C=NNC(=O)c1cc(-c2cccnc2)nc2ccccc12	0	?	0	0
O=C(CCl)c1cc2c3c(c1)CC(=O)N3CCC2	0	?	0	16µM
O=C(NCC1CCCCC1)c1cc(S(=O)(=O)N2CCOCC2)ccc1F	0	0	0	0
Cc1noc(/C=C/N(C)C)c1S(=O)(=O)N1CCc2ccccc21	?	18µM	0	0
COc1ccc(CCNS(=O)(=O)c2cc3c4c(c2)CCN4C(=O)CC3)cc1OC	0	0	0	0
Fc1ccc(/C=N/NC2=Nc3cccc4cccc2c34)cc1	0	16µM	0	0
C=C1CCN(C(CC(C)C)C(=O)NCCCc2ccccc2)S(=O)(=O)c2ccccc21 (stereo unspecified)	-	-	0	-
C/C(Cl)=C\Cn1c(NCCCn2ccnc2)nc2c1c(=O)n(C)c(=O)n2C	0	0	0	0
CCc1nc(SCC(=O)N2c3ccccc3CC2C)c2c(C)c(C)sc2n1 (stereo unspecified)	0	?	0	21µM
O=C(Cn1cnc2c(OCc3ccccc3)ncnc21)NCc1ccccn1	0	0	0	0
COc1ccc(C(=O)NC(=S)Nc2cccc(S(=O)(=O)N3CCOCC3)c2)cc1	0	16.4µM	0	?
SMILES	uPA generation	MCF10A rerep	Giardia killer	SW480 rereplic
Cc1cc(C)n2nc(SC(C)C(=O)N(C)C3CCCCC3)nc2n1 (stereo unspecified)	0	0	0	0
Cc1cc(/C=C(\C#N)C(=O)Nc2ccccc2)c(C)n1-c1ccc2c(c1)OCO2	0	?	0	3.7µM
CCn1c(C(=O)N2CCc3ccccc3C2)cc2oc3ccccc3c21	0	16µM	0	0
COc1cccc(N2CCN(C(=O)c3[nH]c(C)c(C(C)=O)c3C)CC2)c1	0	?	0	7.1µM
O=C(NCCN1C(=O)S/C(=C\c2ccc(Cl)cc2)C1=O)C1=COCCO1	0	0	0	0
Cc1cccc(OCCOC(=O)c2c(-c3ccccc3)noc2C)c1	0	18µM	0	8.2µM
Cc1ccc(S(=O)(=O)N2CCC(=O)N(C(COCc3cccc(C)c3)Cc3ccccc3)CC2)cc1 (stereo unspecified)	?	8.2µM	0	?
COc1ccc(CN2CCN(CC3CC3)CC2CCO)c(C)c1C (stereo unspecified)	0	26µM	0	0
